# In article PMC7862700, “An all-to-all approach to the identification of sequence-specific readers for epigenetic DNA modifications on cytosine”:
# Key:
# Test in all cases: DAPPL (digital affinity profiling via proximity ligation, sequencing); 10 mM Tris-HCl pH 7.5, 50 mM NaCl, 1 mM DTT, 4% glycerol, room temperature, 30 min; GST-TFs on glutathione beads, 16-mer random dsDNA library, 0.1% formaldehyde crosslink after washing; high values mean tight binding
# FLI1 = molecular target: T1, FLI1 (Homo sapiens, UniProt Q01543 1-452); details: protein: recombinant; tags: N-terminal GST; dsDNA, one strand shown
# T1 sequence: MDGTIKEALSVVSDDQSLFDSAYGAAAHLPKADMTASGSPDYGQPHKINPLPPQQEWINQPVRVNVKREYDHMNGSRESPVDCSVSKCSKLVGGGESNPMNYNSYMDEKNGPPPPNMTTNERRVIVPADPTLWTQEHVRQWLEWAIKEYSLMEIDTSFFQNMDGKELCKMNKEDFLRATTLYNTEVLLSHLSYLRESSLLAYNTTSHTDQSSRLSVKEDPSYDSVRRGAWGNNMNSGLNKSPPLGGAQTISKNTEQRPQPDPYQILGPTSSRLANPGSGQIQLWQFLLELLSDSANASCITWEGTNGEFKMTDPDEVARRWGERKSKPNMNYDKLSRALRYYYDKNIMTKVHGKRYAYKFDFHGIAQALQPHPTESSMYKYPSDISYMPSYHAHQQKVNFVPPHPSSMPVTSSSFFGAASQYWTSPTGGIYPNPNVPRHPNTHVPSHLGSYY
# Procedure, shortened: (§1)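 In yeast, human transcription factors were expressed with a GST fusion, then pulled down on glutathione beads and given DNA barcodes. Pooled with a tag-only sample, they were exposed to 200 nmole of a 16-mer random double-stranded DNA library (Tris/NaCl/DTT/glycerol buffer, room temperature, 30 min), washed, crosslinked with 0.1% formaldehyde, proximity-ligated using BsaI/T4 ligase for 1 h at 37 °C, PCR-amplified and read on an Illumina NextSeq500. Each hexamer's frequency of reads for a factor, divided by the matching frequency for the tag-only sample, gives the binding signal.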
# ELK1 = molecular target: T2, ELK1 (Homo sapiens, UniProt P19419 1-428); details: protein: recombinant; tags: N-terminal GST; dsDNA, one strand shown
# T2 sequence: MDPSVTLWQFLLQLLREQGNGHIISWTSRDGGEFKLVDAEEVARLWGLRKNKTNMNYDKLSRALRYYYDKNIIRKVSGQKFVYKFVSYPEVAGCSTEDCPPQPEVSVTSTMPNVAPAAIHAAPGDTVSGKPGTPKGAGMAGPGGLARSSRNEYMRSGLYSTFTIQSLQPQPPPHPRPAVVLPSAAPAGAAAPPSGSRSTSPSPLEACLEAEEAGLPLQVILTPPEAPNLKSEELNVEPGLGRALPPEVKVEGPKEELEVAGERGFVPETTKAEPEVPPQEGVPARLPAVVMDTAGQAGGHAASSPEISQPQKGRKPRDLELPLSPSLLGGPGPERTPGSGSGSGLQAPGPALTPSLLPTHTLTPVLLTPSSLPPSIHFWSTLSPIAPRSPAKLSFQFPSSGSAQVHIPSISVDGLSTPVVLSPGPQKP
# Procedure, shortened: as §1
# GABPA = molecular target: T3, GABPA (Homo sapiens, UniProt Q06546 1-454); details: protein: recombinant; tags: N-terminal GST; dsDNA, one strand shown
# T3 sequence: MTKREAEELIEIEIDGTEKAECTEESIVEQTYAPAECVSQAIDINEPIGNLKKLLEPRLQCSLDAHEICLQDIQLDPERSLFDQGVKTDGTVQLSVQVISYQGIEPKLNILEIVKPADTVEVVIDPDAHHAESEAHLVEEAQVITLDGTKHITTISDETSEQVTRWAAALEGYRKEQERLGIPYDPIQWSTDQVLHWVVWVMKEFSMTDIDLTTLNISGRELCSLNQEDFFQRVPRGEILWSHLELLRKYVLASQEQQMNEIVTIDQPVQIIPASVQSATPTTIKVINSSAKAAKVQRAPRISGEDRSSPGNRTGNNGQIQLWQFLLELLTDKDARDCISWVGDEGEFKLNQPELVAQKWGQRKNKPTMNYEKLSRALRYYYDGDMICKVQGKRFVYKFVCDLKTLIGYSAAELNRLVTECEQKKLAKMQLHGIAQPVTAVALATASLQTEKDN
# Procedure, shortened: as §1
# ERG = molecular target: T4, ERG (Homo sapiens, UniProt P11308 1-479); details: protein: recombinant; tags: N-terminal GST; dsDNA, one strand shown
# T4 sequence: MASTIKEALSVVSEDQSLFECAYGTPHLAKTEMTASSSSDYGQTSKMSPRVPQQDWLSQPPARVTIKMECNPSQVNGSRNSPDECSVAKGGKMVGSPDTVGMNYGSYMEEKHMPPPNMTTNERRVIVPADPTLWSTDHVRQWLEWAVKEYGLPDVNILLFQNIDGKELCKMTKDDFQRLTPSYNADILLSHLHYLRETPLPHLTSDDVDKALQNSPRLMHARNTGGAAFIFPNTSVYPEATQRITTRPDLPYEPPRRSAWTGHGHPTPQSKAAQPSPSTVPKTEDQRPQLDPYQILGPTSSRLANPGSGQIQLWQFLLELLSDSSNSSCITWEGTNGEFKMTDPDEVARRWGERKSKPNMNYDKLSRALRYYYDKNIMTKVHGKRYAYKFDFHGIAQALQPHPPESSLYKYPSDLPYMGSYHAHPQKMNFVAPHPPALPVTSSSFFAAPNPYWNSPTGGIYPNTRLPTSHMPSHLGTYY
# Procedure, shortened: as §1
# ELF1 = ELF1 (Homo sapiens, UniProt P32519 1-619); details: protein: recombinant; tags: N-terminal GST; dsDNA, one strand shown
# Procedure, shortened: as §1
# EHF = molecular target: T5, EHF (Homo sapiens, UniProt Q9NZC4 1-300); details: protein: recombinant; tags: N-terminal GST; dsDNA, one strand shown
# T5 sequence: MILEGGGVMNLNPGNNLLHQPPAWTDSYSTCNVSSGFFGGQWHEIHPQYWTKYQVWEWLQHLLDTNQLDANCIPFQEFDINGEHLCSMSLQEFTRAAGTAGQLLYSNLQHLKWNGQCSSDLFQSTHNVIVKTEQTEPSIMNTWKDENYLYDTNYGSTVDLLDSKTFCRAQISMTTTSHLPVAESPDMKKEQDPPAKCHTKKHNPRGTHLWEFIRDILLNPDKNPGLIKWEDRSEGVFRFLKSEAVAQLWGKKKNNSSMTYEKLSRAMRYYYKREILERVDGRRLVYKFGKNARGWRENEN
# Procedure, shortened: as §1
# SPI1 = SPI1 (Homo sapiens, UniProt P17947 1-270); details: protein: recombinant; tags: N-terminal GST; dsDNA, one strand shown
# Procedure, shortened: as §1
# SPIB = SPIB (Homo sapiens, UniProt Q01892 1-262); details: protein: recombinant; tags: N-terminal GST; dsDNA, one strand shown
# Procedure, shortened: as §1
# ELK3 = molecular target: T6, ELK3 (Homo sapiens, UniProt P41970 1-407); details: protein: recombinant; tags: N-terminal GST; dsDNA, one strand shown
# T6 sequence: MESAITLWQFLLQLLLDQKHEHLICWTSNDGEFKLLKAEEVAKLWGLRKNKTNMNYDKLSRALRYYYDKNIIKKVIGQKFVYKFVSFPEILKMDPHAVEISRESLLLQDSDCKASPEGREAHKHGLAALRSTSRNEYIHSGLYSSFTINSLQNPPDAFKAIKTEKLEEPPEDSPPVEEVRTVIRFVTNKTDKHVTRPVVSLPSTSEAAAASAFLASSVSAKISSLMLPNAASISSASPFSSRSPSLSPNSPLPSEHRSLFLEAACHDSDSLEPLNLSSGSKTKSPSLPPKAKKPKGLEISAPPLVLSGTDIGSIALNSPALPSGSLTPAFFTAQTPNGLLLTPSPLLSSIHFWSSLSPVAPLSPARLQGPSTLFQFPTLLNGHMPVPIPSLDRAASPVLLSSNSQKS
# Procedure, shortened: as §1
# FEV = molecular target: T7, FEV (Homo sapiens, UniProt Q99581 1-238); details: protein: recombinant; tags: N-terminal GST; dsDNA, one strand shown
# T7 sequence: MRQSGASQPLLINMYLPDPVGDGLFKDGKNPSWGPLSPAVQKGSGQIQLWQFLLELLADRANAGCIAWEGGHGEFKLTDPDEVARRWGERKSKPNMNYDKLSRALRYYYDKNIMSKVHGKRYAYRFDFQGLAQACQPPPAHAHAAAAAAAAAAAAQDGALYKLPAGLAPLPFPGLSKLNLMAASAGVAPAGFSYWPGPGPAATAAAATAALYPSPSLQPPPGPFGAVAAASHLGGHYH
# Procedure, shortened: as §1
# ETV5 = ETV5 (Homo sapiens, UniProt P41161 1-510); details: protein: recombinant; tags: N-terminal GST; dsDNA, one strand shown
# Procedure, shortened: as §1
# HSF1 = HSF1 (Homo sapiens, UniProt Q00613 1-529); details: protein: recombinant; tags: N-terminal GST; chain copies: 3; dsDNA, one strand shown
# Procedure, shortened: as §1
# SPIC = molecular target: T8, SPIC (Homo sapiens, UniProt Q8N5J4 1-248); details: protein: recombinant; tags: N-terminal GST; dsDNA, one strand shown
# T8 sequence: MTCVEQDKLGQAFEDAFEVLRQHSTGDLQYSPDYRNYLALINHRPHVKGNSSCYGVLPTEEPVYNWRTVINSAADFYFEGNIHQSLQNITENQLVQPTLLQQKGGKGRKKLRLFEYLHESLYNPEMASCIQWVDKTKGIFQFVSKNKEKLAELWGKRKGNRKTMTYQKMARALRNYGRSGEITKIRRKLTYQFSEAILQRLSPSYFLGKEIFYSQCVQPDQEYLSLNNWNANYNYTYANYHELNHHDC
# Procedure, shortened: as §1
# ELF4 = ELF4 (Homo sapiens, UniProt Q99607 1-663); details: protein: recombinant; tags: N-terminal GST; dsDNA, one strand shown
# Procedure, shortened: as §1
# ELK4 = molecular target: T9, ELK4 (Homo sapiens, UniProt P28324-2 1-405); details: protein: recombinant; tags: N-terminal GST; dsDNA, one strand shown
# T9 sequence: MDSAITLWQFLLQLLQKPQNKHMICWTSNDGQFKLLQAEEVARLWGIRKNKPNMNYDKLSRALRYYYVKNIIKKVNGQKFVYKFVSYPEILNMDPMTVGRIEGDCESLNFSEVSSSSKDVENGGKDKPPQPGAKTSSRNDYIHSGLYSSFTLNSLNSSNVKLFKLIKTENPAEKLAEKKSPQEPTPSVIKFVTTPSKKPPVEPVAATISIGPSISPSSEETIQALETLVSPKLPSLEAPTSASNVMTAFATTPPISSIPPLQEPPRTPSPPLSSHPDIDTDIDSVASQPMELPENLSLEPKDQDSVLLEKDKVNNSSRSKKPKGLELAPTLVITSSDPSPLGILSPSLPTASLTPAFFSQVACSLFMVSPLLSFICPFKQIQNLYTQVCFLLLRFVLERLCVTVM
# Procedure, shortened: as §1
# ETV2 = molecular target: T10, ETV2 (Homo sapiens, UniProt O00321 1-342); details: protein: recombinant; tags: N-terminal GST; dsDNA, one strand shown
# T10 sequence: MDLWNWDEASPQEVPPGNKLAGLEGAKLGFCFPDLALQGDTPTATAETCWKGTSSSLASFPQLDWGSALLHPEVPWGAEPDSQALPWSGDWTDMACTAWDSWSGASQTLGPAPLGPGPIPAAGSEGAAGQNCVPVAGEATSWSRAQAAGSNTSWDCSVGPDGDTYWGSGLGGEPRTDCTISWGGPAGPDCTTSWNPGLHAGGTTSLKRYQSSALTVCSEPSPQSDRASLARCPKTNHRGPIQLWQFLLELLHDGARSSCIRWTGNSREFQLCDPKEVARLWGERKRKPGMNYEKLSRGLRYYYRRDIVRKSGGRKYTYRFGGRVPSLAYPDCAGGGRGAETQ
# Procedure, shortened: as §1
# ELF3 = molecular target: T11, ELF3 (Homo sapiens, UniProt P78545 1-371); details: protein: recombinant; tags: N-terminal GST; dsDNA, one strand shown
# T11 sequence: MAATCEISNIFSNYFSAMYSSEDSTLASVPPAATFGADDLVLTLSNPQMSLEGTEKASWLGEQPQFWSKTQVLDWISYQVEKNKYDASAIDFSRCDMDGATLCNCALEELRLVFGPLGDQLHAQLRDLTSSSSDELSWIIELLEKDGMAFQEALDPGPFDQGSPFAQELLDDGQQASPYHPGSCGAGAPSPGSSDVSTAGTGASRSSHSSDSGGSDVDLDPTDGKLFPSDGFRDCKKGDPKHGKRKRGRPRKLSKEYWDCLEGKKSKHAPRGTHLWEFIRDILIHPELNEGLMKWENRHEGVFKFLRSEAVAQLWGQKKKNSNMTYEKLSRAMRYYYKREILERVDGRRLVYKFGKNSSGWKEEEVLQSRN
# Procedure, shortened: as §1
# ETV1 = ETV1 (Homo sapiens, UniProt P50549 1-477); details: protein: recombinant; tags: N-terminal GST; dsDNA, one strand shown
# Procedure, shortened: as §1
# Chain of ELF1 (P32519 whole entry): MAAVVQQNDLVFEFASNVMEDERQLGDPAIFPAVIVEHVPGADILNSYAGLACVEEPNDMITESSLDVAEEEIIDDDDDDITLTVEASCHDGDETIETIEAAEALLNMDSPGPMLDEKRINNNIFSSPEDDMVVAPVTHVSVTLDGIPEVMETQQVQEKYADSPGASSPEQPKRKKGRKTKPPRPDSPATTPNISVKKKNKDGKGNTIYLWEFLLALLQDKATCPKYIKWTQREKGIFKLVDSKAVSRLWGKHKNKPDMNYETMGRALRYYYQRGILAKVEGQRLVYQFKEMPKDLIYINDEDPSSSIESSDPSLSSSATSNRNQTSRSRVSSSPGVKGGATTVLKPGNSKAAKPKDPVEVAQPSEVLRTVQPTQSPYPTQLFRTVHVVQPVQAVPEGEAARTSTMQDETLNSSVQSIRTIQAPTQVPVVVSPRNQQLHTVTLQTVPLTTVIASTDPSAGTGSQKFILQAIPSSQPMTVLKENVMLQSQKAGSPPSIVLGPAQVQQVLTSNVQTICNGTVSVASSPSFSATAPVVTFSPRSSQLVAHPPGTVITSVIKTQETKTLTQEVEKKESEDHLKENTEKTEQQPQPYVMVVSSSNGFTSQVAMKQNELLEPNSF
# Chain of ELF4 (Q99607 whole entry): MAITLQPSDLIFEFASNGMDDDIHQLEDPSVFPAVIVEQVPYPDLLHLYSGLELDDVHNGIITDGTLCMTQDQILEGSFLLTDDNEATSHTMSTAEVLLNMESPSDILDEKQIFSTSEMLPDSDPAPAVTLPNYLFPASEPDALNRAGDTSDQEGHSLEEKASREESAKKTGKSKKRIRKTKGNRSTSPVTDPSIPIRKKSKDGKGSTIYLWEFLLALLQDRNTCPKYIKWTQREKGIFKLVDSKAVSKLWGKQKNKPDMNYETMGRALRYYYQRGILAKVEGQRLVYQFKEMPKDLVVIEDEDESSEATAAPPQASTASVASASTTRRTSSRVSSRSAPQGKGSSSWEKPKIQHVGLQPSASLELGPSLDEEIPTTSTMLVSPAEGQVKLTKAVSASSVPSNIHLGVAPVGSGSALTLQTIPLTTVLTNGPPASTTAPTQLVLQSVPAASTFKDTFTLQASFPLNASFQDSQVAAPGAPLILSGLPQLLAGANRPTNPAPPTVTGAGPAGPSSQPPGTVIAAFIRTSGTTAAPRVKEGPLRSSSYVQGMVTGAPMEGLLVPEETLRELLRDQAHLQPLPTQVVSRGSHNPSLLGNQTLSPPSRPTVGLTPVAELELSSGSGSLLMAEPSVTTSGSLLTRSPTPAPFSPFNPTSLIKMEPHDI
# Chain of ETV1 (P50549 whole entry): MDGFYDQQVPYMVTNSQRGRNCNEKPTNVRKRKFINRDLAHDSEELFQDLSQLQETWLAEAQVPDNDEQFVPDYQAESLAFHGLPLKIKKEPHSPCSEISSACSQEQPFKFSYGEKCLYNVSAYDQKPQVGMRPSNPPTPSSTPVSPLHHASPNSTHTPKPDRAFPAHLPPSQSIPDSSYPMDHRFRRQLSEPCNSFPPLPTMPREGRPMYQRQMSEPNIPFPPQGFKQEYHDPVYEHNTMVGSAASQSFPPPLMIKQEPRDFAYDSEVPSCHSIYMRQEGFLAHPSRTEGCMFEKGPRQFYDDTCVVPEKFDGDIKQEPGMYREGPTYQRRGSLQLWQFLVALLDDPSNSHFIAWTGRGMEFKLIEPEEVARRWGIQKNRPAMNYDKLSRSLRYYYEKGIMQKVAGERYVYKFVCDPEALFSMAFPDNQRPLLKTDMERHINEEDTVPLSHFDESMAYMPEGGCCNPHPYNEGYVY
# Chain of ETV5 (P41161 whole entry): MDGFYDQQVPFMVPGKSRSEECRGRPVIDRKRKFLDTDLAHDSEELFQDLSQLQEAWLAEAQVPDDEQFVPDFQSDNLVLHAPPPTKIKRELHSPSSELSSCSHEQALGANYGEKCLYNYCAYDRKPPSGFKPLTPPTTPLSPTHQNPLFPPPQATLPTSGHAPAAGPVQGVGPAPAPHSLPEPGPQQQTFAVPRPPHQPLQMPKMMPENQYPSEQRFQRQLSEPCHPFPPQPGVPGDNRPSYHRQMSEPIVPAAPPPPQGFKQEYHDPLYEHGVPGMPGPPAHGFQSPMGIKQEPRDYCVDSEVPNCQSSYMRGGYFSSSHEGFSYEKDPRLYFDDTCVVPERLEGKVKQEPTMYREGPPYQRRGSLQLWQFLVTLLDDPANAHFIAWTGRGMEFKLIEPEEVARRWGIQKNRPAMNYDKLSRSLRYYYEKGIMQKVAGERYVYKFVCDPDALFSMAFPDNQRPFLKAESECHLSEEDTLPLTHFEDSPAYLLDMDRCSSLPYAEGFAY
# Chain of SPIB (Q01892 whole entry): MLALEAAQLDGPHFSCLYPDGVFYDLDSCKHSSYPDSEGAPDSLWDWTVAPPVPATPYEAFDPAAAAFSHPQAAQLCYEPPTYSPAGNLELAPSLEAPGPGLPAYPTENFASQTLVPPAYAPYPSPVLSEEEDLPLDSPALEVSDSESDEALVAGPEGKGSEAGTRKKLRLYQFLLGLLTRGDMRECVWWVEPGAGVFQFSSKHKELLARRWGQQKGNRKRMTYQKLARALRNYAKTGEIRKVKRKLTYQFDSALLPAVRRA
# Chain of HSF1 (Q00613 whole entry): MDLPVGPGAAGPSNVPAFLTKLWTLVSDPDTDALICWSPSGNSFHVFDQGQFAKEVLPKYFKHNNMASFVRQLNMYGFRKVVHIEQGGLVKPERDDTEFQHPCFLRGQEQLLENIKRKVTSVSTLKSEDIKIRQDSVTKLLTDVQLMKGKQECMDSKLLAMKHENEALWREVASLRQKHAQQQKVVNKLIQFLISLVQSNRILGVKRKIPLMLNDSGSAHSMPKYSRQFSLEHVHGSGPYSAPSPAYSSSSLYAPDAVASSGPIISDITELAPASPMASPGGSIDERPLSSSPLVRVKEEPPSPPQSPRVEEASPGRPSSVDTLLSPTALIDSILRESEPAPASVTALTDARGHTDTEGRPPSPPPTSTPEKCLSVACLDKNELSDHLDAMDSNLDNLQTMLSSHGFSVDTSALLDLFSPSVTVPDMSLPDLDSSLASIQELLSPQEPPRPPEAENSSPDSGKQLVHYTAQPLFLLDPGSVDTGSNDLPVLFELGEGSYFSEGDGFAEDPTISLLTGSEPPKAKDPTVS
sequence,measurement,setting,value
GGATCC,binding signal,FLI1,"1.15 fold enrichment (6-mer frequency, TF over GST control)"
same,binding signal,ELK1,"1.13 fold enrichment (6-mer frequency, TF over GST control)"
same,binding signal,GABPA,"1.18 fold enrichment (6-mer frequency, TF over GST control)"
same,binding signal,ERG,"1.25 fold enrichment (6-mer frequency, TF over GST control)"
same,binding signal,ELF1,"1.18 fold enrichment (6-mer frequency, TF over GST control)"
same,binding signal,EHF,"1.16 fold enrichment (6-mer frequency, TF over GST control)"
same,binding signal,SPI1,"1.06 fold enrichment (6-mer frequency, TF over GST control)"
same,binding signal,SPIB,"1.24 fold enrichment (6-mer frequency, TF over GST control)"
same,binding signal,ELK3,"1.07 fold enrichment (6-mer frequency, TF over GST control)"
same,binding signal,FEV,"1.16 fold enrichment (6-mer frequency, TF over GST control)"
same,binding signal,ETV5,"1.17 fold enrichment (6-mer frequency, TF over GST control)"
same,binding signal,HSF1,"1.04 fold enrichment (6-mer frequency, TF over GST control)"
same,binding signal,SPIC,"1.13 fold enrichment (6-mer frequency, TF over GST control)"
same,binding signal,ELF4,"1.13 fold enrichment (6-mer frequency, TF over GST control)"
same,binding signal,ELK4,"1.05 fold enrichment (6-mer frequency, TF over GST control)"
same,binding signal,ETV2,"1.29 fold enrichment (6-mer frequency, TF over GST control)"
same,binding signal,ELF3,"1.29 fold enrichment (6-mer frequency, TF over GST control)"
same,binding signal,ETV1,"1.14 fold enrichment (6-mer frequency, TF over GST control)"
